Reference: ChEMBL document CHEMBL1157539, “Thousands of chemical starting points for antimalarial lead identification” (Nature, 2010)

Tests used:
Assay type in all cases: functional
[1] = test system: Plasmodium falciparum; experiment: GSK_TCMDC: Inhibition of Plasmodium falciparum 3D7 in whole red blood cells, using parasite LDH activity as an index of growth. Test compounds present at 2uM
[2] = test system: Plasmodium falciparum; experiment: GSK_TCMDC: Inhibition of Plasmodium falciparum Dd2 in whole red blood cells, using parasite LDH activity as an index of growth. Test compounds present at 2uM
[3] = test system: HepG2; experiment: GSK_TCMDC: Percent inhibition of human HepG2 cell line. Test compounds present at 10uM.

Structure (SMILES)	Inhibition [1] [%]	Inhibition [2] [%]	Inhibition [3] [%]
Cl.NC1=NC2(CCCC2)N(c2ccc(Cl)cc2)C(N)=N1	97	0	0
COc1ccc(Nc2nccc(N3CCC(NC(=O)c4cccc(C#N)c4)C3)n2)cc1 (configuration not stated)	92	93	6
Cc1[nH]c(C)c(-c2cccc(-c3ccc(OC(F)(F)F)cc3)c2)c(=O)c1Br	97	96	45
CCN(CC)CCCC(C)Nc1c2ccccc2nc2ccc3ccccc3c12.Cl (configuration not stated)	100	89	24
Br.CCCc1cc(OCCCOc2ccccc2)ccc1OCCCON1C(=N)N=C(N)NC1(C)C	94	96	68
CCNc1cc(C(=O)N[C@@H](Cc2ccccc2)[C@H](O)CNC23CC4CC(CC(C4)C2)C3)cc(N2CCCCS2(=O)=O)c1.Cl	98	99	3
CC1Cc2ccccc2N1S(=O)(=O)c1cccc(C(=O)Nc2nc(-c3ccccn3)cs2)c1 (configuration not stated)	84	77	32
Nc1nccc2ccc(-c3cccc(OCc4ccccc4)c3)cc12.O=C(O)C(F)(F)F	100	81	47
COc1ccc(-c2ccc(NC(=O)c3ccc(F)cc3)cc2)cc1CNC(C)C.O=C(O)C(F)(F)F	97	28	24
COc1ccccc1-n1ccnc1SCC(=O)Nc1cccc(C(F)(F)F)c1	95	96	1
Cc1cc2c(cc1C(F)(F)F)N(C(=O)Nc1cnc(OCCN(C)C)c(C(F)(F)F)c1)CC2	88	25	28
CCC1(C)N=C(N)N=C(N)N1c1ccc(Cl)cc1.Cl (configuration not stated)	95	0	7
O=C(c1cccs1)N1N=C(c2cccs2)CC1c1cccc([N+](=O)[O-])c1 (configuration not stated)	95	27	5
CC(C)C[C@H](NC(=O)c1cc2ccccc2s1)C(=O)N[C@H]1CCN(Cc2ccc(OC[C@@H]3CCCN3C)c(Cl)c2)C1.O=C(O)C(F)(F)F	100	81	83
FC(F)(F)c1ccc2[nH]c(-c3ccc(-c4cccc(CN5CCC(CCN6CCCCC6)CC5)c4)cc3)nc2c1.O=C(O)C(F)(F)F	100	96	100
Cc1ccnc(NC(c2ccc(Cl)c([N+](=O)[O-])c2)c2ccc3cccnc3c2O)c1 (configuration not stated)	89	57	47
CO/C(=C\C=C\c1cc2cc(Cl)c(Cl)cc2[nH]1)C(=O)NCCN1CCCCC1	81	86	16
Cc1cc(C)cc(NC(=S)NCCCCN2CCN(c3cccc(Cl)c3)CC2)c1	88	13	11
Cc1ccc(Nc2nccc(Nc3ccc4c(C)n[nH]c4c3)n2)cc1F.Cl	95	1	6
COc1ccc2nc(C)cc(Nc3ccc(Cl)cc3)c2c1	89	3	10
COc1ccc(Cc2c(C)nc3nc(N)nc(N)c3c2C)cc1.Cl	93	2	61
CN1CCN(Cc2ccc(-c3ccc4c(Nc5cc(O)c(F)cc5Cl)ccnc4c3)o2)CC1	100	99	27
CCCCCCc1c(C)nc2cc(OC)ccc2c1O	97	97	10
COc1ccc2nccc([C@@H](O)CN3CCC(NCc4cc5oc(=O)n(C)c5cc4F)CC3)c2c1.O=C(O)C(=O)O	99	72	0
O=C(O)C(F)(F)F.Oc1ccc(CCNc2nc(NCCOc3cccc4ccccc34)nc(N3CCNCC3)n2)cc1	96	8	21
CCCOc1cc(O)c(-c2[nH]nc(C)c2Oc2ccccc2)cc1CC	91	46	0
C[C@@H](CC1CCCCC1)OC(=O)N(C)[C@@H]1CCN(C#N)C1	95	96	5
COc1cc(NC(=O)N2CCOC(CCN3CCC4(CCc5ccccc54)CC3)(c3ccc(Cl)c(Cl)c3)C2)cc(OC)c1 (configuration not stated)	87	50	29
COCCNCc1cccc(-c2ccc3c(Nc4ccc(F)cc4Cl)ccnc3c2)c1	100	100	8
